# Hit rate of the full screen: of about 5,400 compounds, about 190 (3.5%) showed an effect of 50% or more. Many of the other results were omitted from the sample, so strong results are more common in it than they were.
# Test system: Vero-E6
# Experiment: primary screen, phospholipidosis by LipidTOX staining; higher = more effect of the substance
# Settings: 10 µM
# Protocol: To measure drug-induced PLD in Vero-E6 cells, we used the HCS LipidTOX Red Phospholipidosis Detection Reagent (Invitrogen, #H34351), which is non-toxic to cell growth and remains well retained after aldehyde fixation. In this setup, compounds (at 10 μM concentration) and controls (amiodarone: 10 μM concentration; DMSO: 0.1 v/v %) were added to clear-bottom, 384-well plates (PhenoPlate 384-well, black, optically clear flat bottom, tissue-culture treated, Revvity #6057302) using the Echo Liquid Handler (Labcyte).
row,Compound,result_ITMP
1,CCOC(=O)OC(C)OC(=O)C1N2C(=O)C(NC(=O)[C@H](N)c3ccccc3)C2SC1(C)C (stereo partly drawn),-2.51%
2,COc1ccc(C(=O)/C(Br)=C/C(=O)[O-])cc1,7.96%
3,CN[C@@H]1[C@H](OC2[C@H](O[C@H]3[C@H](O)[C@@H](O)[C@H](NC(=N)N)[C@@H](O)[C@@H]3NC(=N)N)O[C@@H](C)[C@]2(O)C=O)O[C@@H](CO)[C@H](O)[C@H]1O (stereo partly drawn),-1.71%
4,C=CCN(C)CCCCCCOc1ccc(C(=O)c2ccc(Br)cc2)c(F)c1,92.9%
5,Cc1cc(C)cc(NC(=O)Cc2ccc(OC(C)(C)C(=O)[O-])cc2)c1,9.78%
6,O=C1CN(/N=C/c2ccc(-c3ccc([N+](=O)[O-])cc3)o2)C(=O)[N-]1,-3.77%
7,Nc1ccc(S(=O)(=O)[N-]c2cnc3ccccc3n2)cc1,-3.26%
8,N[C@H]1CC[C@H](N[C@@H]2C[C@H]2c2ccccc2)CC1,65.7%
9,O=C([O-])c1ccccc1-c1c2cc(I)c(=O)c(I)c-2oc2c(I)c([O-])c(I)cc12,7.91%
10,Fc1ccc(-n2cc(CCCCN3CCC4(CC3)OCc3ccccc34)c3ccccc32)cc1,26.9%
11,CCNC(=O)c1noc(-c2cc(C(C)C)c(O)cc2O)c1-c1ccc(CN2CCOCC2)cc1,-0.23%
12,CN1CCC2=C(C1)C(c1ccccc1)c1ccccc12 (stereo not drawn),6.76%
13,CCN(CC)C(=S)[S-],-6.15%
14,CN[C@@H]1C(OC2[C@H](O[C@H]3[C@H](O)[C@@H](O)[C@H](NC(=N)N)[C@@H](O)[C@@H]3NC(=N)N)OC(C)[C@]2(O)CO)OC(CO)C(O)C1O (stereo partly drawn),-3.92%
15,CN1CCC(=C2c3ccccc3C=Cc3ccccc32)CC1,77.3%
16,CC1(C)[C@@H]2C[C@H]1[C@@](C)(O)[C@@H](O)C2,-2.34%
17,COc1cc(NC(C)CCCN)c2ncccc2c1 (stereo not drawn),1.37%
18,CCCCCCCCCCC(=O)O[C@H]1CC[C@H]2[C@@H]3CCC4=CC(=O)CC[C@]4(C)[C@H]3CC[C@]12C,0.88%
19,CC(C)(C)C(=O)Oc1ccc(S(=O)(=O)Nc2ccccc2C(=O)NCC(=O)[O-])cc1,-1.15%
20,COc1ccc2cc(-c3[nH]c(-c4ccc(S(C)=O)cc4)nc3-c3ccncc3)ccc2c1 (stereo not drawn),-3.68%
21,COc1ccc(NS(=O)(=O)c2ccc(I)cc2)cc1N1CCN(C)CC1,16.4%
22,COc1cc(C(=O)NCC2(N(C)C)CCCC2)cc(OC)c1OCc1ccccc1,25.4%
23,CC[C@@H]1C(=O)N(C)c2cnc(Nc3ccc(C(=O)N[C@H]4CC[C@H](N5CCN(CC6CC6)CC5)CC4)cc3OC)nc2N1C(C)C,81.5%
24,CC[C@@H]1C(=O)N(C)c2cnc(Nc3ccc(C(=O)NC4CCN(C)CC4)cc3OC)nc2N1C1CCCC1,66.8%
25,C=CCc1ccccc1OCC(O)CNC(C)C (stereo not drawn),12.1%
26,C[C@]12CCC(=O)C=C1CC[C@@H]1[C@@H]2[C@@H](O)C[C@]2(C)C(=O)CC[C@@H]12,-4.8%

row,Compound,result_ITMP
1,Cn1cnc2c(NCc3ccccc3)nc(NCCO)nc21,-1.91%
2,CNC(=O)[C@@H](c1ccccc1)N1CCc2cc(OC)c(OC)cc2[C@@H]1CCc1ccc(C(F)(F)F)cc1,1.25%
3,O=C([O-])c1ccccc1Nc1cc(Cl)ccc1C(=O)[O-],-3.54%
4,CC(=O)C1=C(O)[C@]2(C)C(=CC1=O)Oc1c(C(C)=O)c(O)c(C)c(O)c12,-3.21%
5,C[C@]12CCC(=O)C=C1CC[C@@H]1[C@@H]2C(=O)C[C@]2(C)C(=O)CC[C@@H]12,-0.84%
6,COc1cc[nH]c2ncc(C(=O)C(=O)N3CCN(C(=O)c4ccccc4)C[C@H]3C)c1-2,-6.29%
7,Cc1cc(-c2ccccc2)nnc1NCCN1CCOCC1,-1.84%
8,O=C1[C@@H]2[C@H]3CC[C@H](C3)[C@@H]2C(=O)N1CCCCN1CCN(c2ncccn2)CC1,-0.39%
9,COc1ccc2[nH]c3nnc(C)c-3c(NCCOCCO)c2c1,-1.31%
10,CN1CCN(CC/C=C2/c3ccccc3Sc3ccc(S(=O)(=O)N(C)C)cc32)CC1,61.9%
11,CCC(C)CNCC(=O)N1CCc2sccc2C1COc1cccc(C)c1 (stereo not drawn),57.8%
12,C[C@]12C=CC(=O)C=C1CCC1C2[C@@H](O)C[C@@]2(C)C1CC[C@]2(O)C(=O)COP(=O)([O-])[O-] (stereo partly drawn),-4.14%
13,CO/N=C(\C(=O)N[C@@H]1C(=O)N2C(C(=O)[O-])=C(COC(N)=O)CS[C@H]12)c1ccco1,-1.04%
14,O=C(NC1CCN(CCCCC2(C(=O)NCC(F)(F)F)c3ccccc3-c3ccccc32)CC1)c1ccccc1-c1ccc(C(F)(F)F)cc1,62.5%
15,O=S(=O)([O-])c1cc(I)c(O)c2ncccc12,-9.09%
16,O=C([O-])C1[O][Sb]2[O]C(=O)C([O]2)C(C(=O)[O-])[O][Sb]2[O]C(=O)C1[O]2 (stereo not drawn),-8.7%
17,CN/C(=N\C#N)NCCSCc1nc[nH]c1C,-2.74%
18,COc1cccc(CN2C[Si](C)(C)O[Si](C)(C)C2)c1,-1.81%
19,C[C@@H]1CC[C@H]2C(C)(C)[C@H]3C[C@@]12CC[C@@]3(C)O,4.78%
20,CCN(CC)C(C)C(=O)c1ccccc1 (stereo not drawn),-5.15%
21,CN1CC[C@@H]2CN3CCc4cccc(c43)[C@@H]2C1,5.83%
22,COc1cc(C(=O)NC2CCN(C)CC2)c(F)cc1Nc1ncc2c(n1)N(C1CCCC1)CC(F)(F)C(=O)N2C,69.4%
23,Cc1nnc(SCC2=C(C(=O)[O-])N3C(=O)[C@@H](NC(=O)Cn4cnnn4)[C@H]3SC2)s1,-0.51%
24,O=C(O)c1ccccc1NC(=O)N1CCC(c2ccccc2C(F)(F)F)CC1,-0.92%
25,Cn1nnnc1SCC1=C(C(=O)[O-])N2C(=O)[C@@H](NC(=O)[C@H](O)c3ccccc3)[C@H]2SC1,-1.4%
26,O=C(O)c1cc(O)c2ccccc2n1,3.47%

row,Compound,result_ITMP
1,CN1[C@@H]2CC[C@H]1C[C@@H](OC(=O)C(O)c1ccccc1)C2 (stereo partly drawn),-3.26%
2,O=C(Nc1ncc(SCCN2CCCC2)s1)[C@]1(c2ccc(S(=O)(=O)C3CC3)cc2)C[C@H]1C1CCCCC1,55.8%
3,C1=C/COCc2cc(ccc2OCCN2CCCC2)Nc2nccc(n2)-c2cccc(c2)COC/1,78.8%
4,CC(C)Oc1ccc(-c2nc(-c3cccc4c3CC[C@@H]4NCCO)no2)cc1C#N,39.4%
5,Cc1cc2c(cc1CC(=O)c1sccc1S(=O)(=O)[N-]c1onc(C)c1Cl)OCO2,-1.86%
6,C[C@]12C=CC(=O)C=C1CC[C@@H]1[C@@H]2CC[C@]2(C)OC(=O)CC[C@@H]12,-2.34%
7,O=C([O-])[C@@H](O)[C@@H](O)[C@H](O)[C@@H](O)C(=O)[O-],-1.82%
8,Cc1ccc(C(=O)Nc2cccc(C(F)(F)F)c2)cc1Nc1nc(-c2cccnc2)nc2c1cnn2C,-4.6%
9,COC(=O)N[C@H](C(=O)N1CCC[C@H]1c1ncc(-c2ccc3c(c2)O[C@@H](c2ccccc2)n2c-3cc3cc(-c4cnc([C@@H]5CCCN5C(=O)[C@@H](NC(=O)OC)C(C)C)[nH]4)ccc32)[nH]1)C(C)C,3.24%
10,CC(=O)N[C@H]1[C@H]([C@H](O)[C@H](O)CO)OC(C(=O)O)=C[C@@H]1NC(=N)N,-15.8%
11,CCS(=O)c1nc(-c2cccc(OCc3ccccc3)c2)cc(C(F)(F)F)n1 (stereo not drawn),-1.04%
12,C=CC(=O)Nc1cccc(Oc2nc(Nc3ccc(N4CCN(C)CC4)cc3)ncc2Cl)c1,70.5%
13,CN/C(=N\C#N)NCCSCc1csc(N=C(N)N)n1,2.7%
14,C[C@]12CC[C@H](O)C[C@H]1CC[C@@H]1[C@@H]2CC[C@]2(C)[C@@H](c3ccc(=O)oc3)C[C@H]3O[C@]132,-2.23%
15,CN1CCC2=C(C1)c1ccccc1Cc1ccccc12,52.7%
16,O=S(=O)(c1ccccc1)c1cnc2c(N3CCNCC3)cccc2c1,39.6%
17,COc1ccc(F)c(F)c1C(=O)c1cnc(NC2CCN(S(C)(=O)=O)CC2)nc1N,16.3%
18,Clc1cccc(N2CCNCC2)c1,4.14%
19,COc1cc(C(=O)NCc2ccc(OCCN(C)C)cc2)cc(OC)c1OC,-1.29%
20,CC[C@H](/C=C/[C@@H](C)[C@H]1CC[C@H]2[C@@H]3CC=C4C[C@@H](O)CC[C@]4(C)[C@H]3CC[C@]12C)C(C)C,-2.7%
21,Cn1cc(C2=C(c3cn(CCCSC(=N)N)c4ccccc34)C(=O)NC2=O)c2ccccc21,15.8%
22,Cc1ccc(C(=O)c2ccc(CC(=O)[O-])n2C)cc1,-3.18%
23,CN1CCCC1CCSc1ccc(O)cc1 (stereo not drawn),2.34%
24,CCN(CC)CCOc1ccc(Cc2ccccc2)cc1,30.2%
25,C=CC(=O)Nc1cc2c(Nc3ccc(F)c(Cl)c3)ncnc2cc1OCCCN1CCOCC1,4.03%
26,Cc1cc2c(s1)Nc1ccccc1N=C2N1CCN(C)CC1,-8.9%
